# High-throughput results (PubChem)
# GDH-TPI counter-1 – counter-screen for M. tuberculosis FBA inhibitors: GDH-TPI coupled enzymes. 360,000 tested, 1.2% active. AID 588335. GDH-TPI coupled enzyme counterscreen, NADH absorbance. inhibition, % at 4.8 µM; in the data active means inhibition above about 30%;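 further: 0% = DMSO wells and 100% = wells lacking the enzyme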
# FBA Mtb inh – inhibits M. tuberculosis FBA enzyme; P9WQA3; purified M. tuberculosis FBA, fluorescence read-out; inhibition, % at 1 µM; 360,000 tested, 2.3% active;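 further: 0% = vehicle and 100% = reference inhibitor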
# Target sequence (P9WQA3 whole entry, looked up): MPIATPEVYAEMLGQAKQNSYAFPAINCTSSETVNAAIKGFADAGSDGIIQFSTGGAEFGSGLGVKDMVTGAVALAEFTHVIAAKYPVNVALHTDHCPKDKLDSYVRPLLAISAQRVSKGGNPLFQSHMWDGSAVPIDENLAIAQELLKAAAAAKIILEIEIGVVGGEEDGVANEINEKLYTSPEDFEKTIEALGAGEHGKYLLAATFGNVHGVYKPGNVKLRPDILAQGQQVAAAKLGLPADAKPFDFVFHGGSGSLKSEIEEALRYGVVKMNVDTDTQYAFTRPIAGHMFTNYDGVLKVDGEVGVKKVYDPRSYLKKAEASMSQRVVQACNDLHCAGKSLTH
# Mtb bLac sens – beta-lactam sensitization of Mtb H37Rv; M. tuberculosis H37Rv growth with meropenem, percent inhibition; inhibition, % at 25 µM; 330,000 tested, 0.27% active; call rule not given here;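 further: growth measured after seven days incubation then overnight dye step; 0% = bacteria only wells and 100% = bacteria with antibiotic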
# Rv3671c inh – inhibitors of M. tuberculosis serine protease Rv3671c. 320,000 tested, 0.048% active. inhibition, % at 5.96 µM. P9WHR9. AID 2606; in the data active means inhibition above about 38%;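 further: extracellular domain of Rv3671c used as enzyme; 0% = enzyme with DMSO and 100% = no enzyme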
# UGM FP inh – blocks M. tuberculosis UGM enzyme; purified UGM, fluorescence polarization probe displacement; inhibition, % at 10 µM; 320,000 tested, 0.06% active; AID 504406; in the data active means inhibition above about 10%, passing the limit was not always enough
# Mtb FBA confirm – confirmation of M. tuberculosis fructose-bisphosphate aldolase inhibitors; shares compounds with FBA Mtb inh; purified M. tuberculosis FBA, fluorescence read-out; inhibition, % at 1 µM; 5,600 tested, 78% active; AID 651616;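 further: 0% = vehicle wells and 100% = reference inhibitor wells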
# GDH-TPI counter-2 – counter-screen for M. tuberculosis FBA inhibitors: GDH-TPI coupled enzyme inhibition. shares compounds with FBA Mtb inh. GDH-TPI coupled enzyme counterscreen, fluorescence. inhibition, % at 1 µM. 5,600 tested, 81% active; in the data active means inhibition above about 10%
# GDH-TPI dose – inhibits GDH-TPI coupling enzymes in dose response; shares compounds with FBA Mtb inh; GDH-TPI coupled enzyme assay, fluorescence, artifact counterscreen; IC50, µM; 170 tested, 79% active; AID 652145; call rule not given here
# An asterisk follows results filed as active; · = not tested or not shown; + = active, no number. The list is not random: actives were taken first. Their share in the collection is about 3.5%. Unless noted, no stated cut-off is given here; in the data, active means inhibition above about 27%; inactive means the rest.
SMILES,GDH-TPI counter-1,FBA Mtb inh,Mtb bLac sens,Rv3671c inh,UGM FP inh,Mtb FBA confirm,GDH-TPI counter-2,others
Cn1nc(C(=O)Nc2cccc(S(=O)(=O)N3CCCCC3)c2)c2ccccc2c1=O,-7,1,·,·,·,·,·,
Brc1ccc(-c2nnc(-c3ccc4c(c3)OCO4)o2)o1,16,9,44,1,0,·,·,
Cc1cc(SCC(=O)Nc2cccc(S(=O)(=O)N3CCOCC3)c2)nc2ccccc12,-4,0,-5,-10,-1,·,·,
COc1ccc(-c2ccc(CCC(=O)O)n2CC2CCCO2)cc1 (stereo not given),11,33*,-8,-17,2,+,144*,
CCN(CC)C(=O)[C@H]1C[C@H](CC(=O)NCC23CC4CC(CC(C4)C2)C3)C(=O)N2CCc3c([nH]c4cc(-c5ccco5)ccc34)[C@]12C,-2,-1,·,·,·,·,·,
C[C@@H]1CC[C@@]2(O[C@@H](CCO)C[C@H](O)[C@H]2O)O1,-14,-2,2,0,-1,·,·,
COc1cc2cc(CN(Cc3cccnc3)C(=O)NCc3ccccc3)c(=O)[nH]c2cc1OC,26,32*,-14,7,-1,26,20*,
Cc1coc2c1c(C)cc1oc(=O)c(CC(=O)NCCC(=O)O)c(C)c12,10,91*,10,3,-2,62*,57*,
CCCCCC(=O)Nc1cc(N(C)C)nc2ccccc12,13,23,-14,-6,-2,·,·,
O=C(CSCc1ccccc1)Nc1ccccc1C(=O)Nc1ccc(C(=O)O)cc1,-2,1,-2,2,-3,·,·,
Cc1cc2n(n1)C(c1ccc(N(C)C)cc1)Nc1ccccc1-2 (stereo not given),29,33*,6,12,2,98*,82*,
Cn1c(-c2cc3ccc(OC(=O)C(C)(C)C)cc3oc2=O)nc2ccccc21,33*,59*,10,-4,0,3,-3,
CCOC(=O)c1c[nH][nH]c1=O,0,1,-2,0,-1,·,·,
COc1cc(NS(=O)(=O)c2ccc(N/C=C\C(=O)c3ccc(C)cc3)cc2)nc(OC)n1,26,30*,61,4,6,36*,22*,
CNc1ccccc1C(=O)OC(C)C(=O)Nc1ccc(S(=O)(=O)N2CCCC2)cc1 (stereo not given),-1,39*,3,-8,-3,-2,-4,
NNc1ccc2c(C(F)(F)F)cc(C(F)(F)F)nc2n1,6,30*,-2,3,2,80*,62*,
COC(=O)CN1C2=NCCCN2c2ccccc21,-1,2,-5,8,0,·,·,
Cc1nc2nc(CCNS(=O)(=O)c3ccc(Cl)cc3)cn2nc1C,4,72*,-4,1,-1,62*,63*,
Cc1cc(=O)n2c(ccc3ccccc32)c1C#N,-7,-2,-9,9,1,·,·,
CN(C)C(CNc1ncnc2sc3c(c12)CCCC3)c1ccco1 (stereo not given),9,0,33,2,0,·,·,
COc1cccc(Sc2ccccc2/C=N/NC(N)=O)c1,2,-4,-3,-33,1,·,·,
Cc1cc(OCC(=O)N2CCN(c3cccc(Cl)c3)CC2)c2c(C)c(C)c(=O)oc2c1,7,2,7,-4,2,·,·,
O=C1CSC(=Nc2cccc([N+](=O)[O-])c2)N1,5,3,-4,2,6,·,·,
O=C(c1ccccc1)c1ccc(OCC(O)CN2CCOCC2)cc1 (stereo not given),-11,76*,-4,4,-1,16,9,GDH-TPI dose=>10
COC(=O)C1CCN(C(=O)c2cc(-c3ccco3)nc3ccccc23)CC1,22,109*,6,-2,0,54*,43*,
COc1ccc(Cc2c(-c3ccc(OC)c(OC)c3)nc3ccc(C)cn23)c(C)c1,·,31*,·,·,·,54*,43*,
COc1ccc(S(=O)(=O)N(C)c2ccc(C(=O)NCc3ccco3)cc2)cc1OC,-6,2,-4,8,2,·,·,
COc1ccc(-c2ccc(C(=O)NCc3ccncc3)c3occc23)c(C)c1,-8,111*,·,·,·,+,+,
CC(=O)Oc1ccc(C(=O)Nc2ccc3c(c2)C(=O)N(CCC(=O)O)C3=O)cc1,23,47*,-10,4,3,132*,110*,
Nc1nc(N)c2cc(Sc3ccc(Cl)cc3)ccc2n1,9,68*,·,·,·,64*,59*,
